# Bioassay records: PubChem BioAssay, National Center for Advancing Translational Sciences (NCATS)
# TDP1 cell noCPT = qHTS for Inhibitors of human tyrosyl-DNA phosphodiesterase 1 (TDP1): qHTS in cells in absence of CPT | DT40 Tdp1-/- hTDP1 cells, no CPT, ATP luminescence, 48 h | 15% of 420,000 active | Potency, µM (series often up to 46.2 µM), for inactives: at the top dose activity change, negative = growth inhibition, usual class: inhibitors; also: potency is read from the fitted curve at half-maximal effect; % is scaled to controls: 0 for no effect and ±100 for the full control effect; nearly all actives have a fitted effect of over 55% in size
#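 DT40 Tdp1-/-;hTDP1 cells, no CPT (DMSO vehicle only), 400 cells/well; compounds pin-transferred; ≥48 hr, 37 °C; CellTiter-Glo 30 min RT dark, luminescence read.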
# HepG2 tox = kills HepG2 cells in TGF-b inhibitor counter-screen; HepG2 CAGA-GFP viability, ATP luminescence, 18 h; Potency, µM (highest dose often 46.1 µM), without a hit: at the highest dose activity change, negative = cytotoxicity, usual class: cytotoxic; 0.76% of 410,000 active; AID 588856; also: potency is read from the fitted curve at half-maximal effect
#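 HepG2 CAGA-GFP cells (1000/well, DMEM with 1% FBS) received compound, then TGF-beta at 500 pg/mL final, and were incubated 18 hours at 37 degrees C. Viability was read by CellTiter-Glo luminescence. Media-only wells were set as complete cell-killing and DMSO as no toxicity.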
# TGFb SMAD3 inh = inhibitors of TGF-b signaling | HepG2 CAGA-GFP TGF-b/SMAD3 reporter, GFP fluorescence, 18 h; TGF-beta stimulated, 500 pg/mL final | Potency, µM (highest dose often 46.1 µM), inactives show at the highest dose activity, negative = inhibition, usual class: inhibitors | 1.2% of 410,000 active | AID 588855; also: potency is read from the fitted curve at half-maximal effect; % is scaled to controls: 0 for no effect and ±100 for the full control effect; nearly all actives have a fitted effect of over 65% in size
#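 TGF-beta reporter screen: HEPG2 CAGA-GFP, 1% FBS, 500 pg/mL TGF-beta final, 18 h; per-cell GFP summed per well; curves fitted and categorized by class.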
# TDP1 cell CPT = DT40-hTDP1 cell growth loss with CPT; 12% of 420,000 active; Potency, µM (series often up to 46.2 µM), for inactives: at the top dose activity change, negative = growth inhibition, hits mostly inhibitors; chicken DT40 Tdp1-/-;hTDP1 cells + 20 nM CPT, ATP luminescence, 48 h; also: potency is read from the fitted curve at half-maximal effect; % is scaled to controls: 0 for no effect and ±100 for the full control effect; nearly all actives have a fitted effect of over 55% in size
#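 Chicken DT40 Tdp1-/- cells complemented with human TDP1, 400 cells/well, exposed to compounds plus 20 nM camptothecin for at least 48 h at 37 C; viability read as ATP content by CellTiter-Glo luminescence.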
# IL-1B inflam inh = inflammasome signaling inhibition, IL-1 beta readout | activity change, % at 57.5 µM | THP-1 LPS/ATP IL-1B secretion, AlphaLISA, 16 h; active compounds read low | 4.7% of 360,000 active; in the data active = activity change below about -50%; inconclusive = mostly about -30% to -49%; also: % is scaled to controls: 0 for no effect and ±100 for the full control effect
#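 THP-1 cells pretreated 1 hr with compounds (up to 57.5 uM final), then stimulated with LPS (250 ng/mL final) plus ATP (1.25 mM final); secreted IL-1B measured by AlphaLISA after 16 hr, decreased signal indicating inhibition.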
# TDP1 block = blocks human tyrosyl-DNA phosphodiesterase 1; Q9NUW8; recombinant TDP1, AlphaScreen DNA substrate cleavage; Potency, µM (series often up to 130 µM), for inactives: top-dose activity change, negative = inhibition, most hits filed as inhibitors; AID 485290; 0.28% of 350,000 active; also: potency is read from the fitted curve at half-maximal effect; % is scaled to controls: 0 for no effect and ±100 for the full control effect; nearly all actives have a fitted effect of over 40% in size
# Target sequence (Q9NUW8 whole entry, looked up): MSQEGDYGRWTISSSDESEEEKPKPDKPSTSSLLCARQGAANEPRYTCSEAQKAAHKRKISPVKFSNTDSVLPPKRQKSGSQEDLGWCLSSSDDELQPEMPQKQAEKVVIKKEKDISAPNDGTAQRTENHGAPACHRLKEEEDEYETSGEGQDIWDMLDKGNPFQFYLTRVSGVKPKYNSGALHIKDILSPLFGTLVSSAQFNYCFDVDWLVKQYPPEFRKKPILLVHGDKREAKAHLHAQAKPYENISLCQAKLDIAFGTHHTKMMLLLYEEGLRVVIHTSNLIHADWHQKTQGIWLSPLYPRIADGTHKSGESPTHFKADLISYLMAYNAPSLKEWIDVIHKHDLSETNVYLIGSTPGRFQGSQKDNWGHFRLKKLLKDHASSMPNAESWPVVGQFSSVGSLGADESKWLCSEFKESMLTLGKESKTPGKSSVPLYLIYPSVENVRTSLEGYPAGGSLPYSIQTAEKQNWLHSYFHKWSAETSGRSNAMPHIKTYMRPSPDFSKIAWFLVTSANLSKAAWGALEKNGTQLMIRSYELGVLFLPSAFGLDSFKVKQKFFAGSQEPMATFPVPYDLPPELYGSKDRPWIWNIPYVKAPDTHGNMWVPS
#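 Enzyme-compound mixtures sat 15 min at room temperature, followed by a 5 min reaction with 15 nM final substrate and 10 min with AlphaScreen beads. Recombinant human Tdp1 was used at 1 nM final.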
# An asterisk follows results filed as active; ? = inconclusive; nt = no result shown. The list is not random: actives were taken first. Their share in the collection is about 19%. Unless noted, calls follow the shape of the dose curve; as a rule, active = well fitted curve in the direction sought with a large enough effect; inconclusive = small, poorly fitted or top-dose-only effect, or another doubt; inactive = no such curve, though single readings can be large; an effect the other way counts as inactive or inconclusive.
SMILES,TDP1 cell noCPT,HepG2 tox,TGFb SMAD3 inh,TDP1 cell CPT,IL-1B inflam inh,TDP1 block
COc1ccccc1NC(=O)CSc1nnc(COc2ccccc2OC)n1C,7%,0%,-16%,-13%,-18,3%
Cc1ccc(C(c2nnnn2CS(=O)(=O)c2ccc(C)cc2)N2CCCC2)cc1 (stereo not drawn),1%,-49%,-2%,-27%,-24,5%
CCOC(=O)c1c(-c2ccccc2)csc1NC(=O)c1ccc(S(=O)(=O)N2CC(C)OC(C)C2)cc1 (stereo not drawn),?,7%,-16%,-15%,17,1%
CN1CCN(c2ccc(NC(=O)c3sc4ccccc4c3Cl)cc2)CC1,13µM*,-9%,28%,12µM*,?,5%
CC(=O)N1CCc2cc(CNS(=O)(=O)c3ccccc3C(F)(F)F)ccc21,0%,-22%,1%,-2%,nt,0%
COc1ccc(S(=O)(=O)N2CCN(Cc3ccc(OC)c(OC)c3)CC2)cc1,?,-16%,-4%,-35%,-23,nt
O=c1cc(N2CCN(c3cccc(Cl)c3)CC2)[nH]c(=O)n1C1CCCCC1,1.6µM*,4%,1%,?,6,4%
CC(C)Cn1cc(NC(=O)NCc2ccccc2Cl)c2ccccc2c1=O,18µM*,-26%,0%,?,nt,1%
CCCOC(=O)c1ccc(NC(=O)C2CC(=O)N(c3ccc(C)cc3)C2)cc1 (stereo not drawn),nt,-2%,1%,nt,nt,0%
O=C(C=Cc1ccco1)c1ccco1,-25%,-6%,-11%,-16%,?,nt
Cc1cc(=O)[nH]c(Nc2ccccc2C)n1,-10%,-5%,2%,-3%,35,nt
Cc1oc(-c2ccc(Cl)cc2)nc1CN1CCCC(C(=O)NCCCN2CCOCC2)C1 (stereo not drawn),23µM*,-20%,?,-78%,-4,2%
Nc1nnc(SCC(=O)OCC(=O)c2ccccc2Br)s1,?,-75%,9%,26µM*,-28,2%
Cc1ccc(CNc2ccc(N3CCN(C)CC3=O)cc2)cc1,nt,-9%,0%,nt,nt,3%
O=C(Nc1ncc([N+](=O)[O-])s1)c1ccccc1Br,18µM*,-31%,?,21µM*,25,8%
c1ccc(CN2CCN(c3ncnc4c3cnn4-c3ccccc3)CC2)cc1,18µM*,11%,26%,16µM*,nt,0%
CCc1ccc(OCCNC(=O)c2ccccc2SCc2ccc(F)cc2)cc1,26µM*,-6%,?,?,13,2%
CN(C)S(=O)(=O)c1ccc(N2CCCC2)c(C(=O)OCC(=O)NC2(C#N)CCCCC2)c1,-9%,-1%,-15%,-16%,-2,nt
COc1ccc(C(=O)NCC(c2ccc3c(c2)OCO3)N2CCN(c3ccc(OC)cc3)CC2)cc1 (stereo not drawn),5.8µM*,-5%,12%,3.3µM*,-17,nt
Cc1ccc(S(=O)(=O)N2[C@H](C(C)C)[C@H]3[C@H]4C(=O)N(c5ccccc5)C(=O)[C@H]4CC(=O)[C@H]3[C@@H]2c2ccccc2)cc1,-20%,-1%,5%,11%,8,nt
Cn1c(N)c(C(=O)CSc2ccc3c(c2)OCCO3)c(=O)n(C)c1=O,18µM*,1%,24%,18µM*,1,2%
COC(=O)N1CCCCC1c1cc(C(=O)Nc2ccc3c(c2)OCO3)no1 (stereo not drawn),-25%,-2%,19%,0%,0,nt
COc1ccc(C2c3c(oc4ccccc4c3=O)C(=O)N2c2nc(C)c(C)s2)cc1 (stereo not drawn),3%,3%,19%,10%,nt,2%
CCOC(=O)c1sc2nc(C)n(CC(=O)NCC3CCCO3)c(=O)c2c1C (stereo not drawn),?,-5%,-5%,-5%,0,3%
O=C(COc1ccc([N+](=O)[O-])cc1)Nc1ccccc1C(=O)NC1CC1,-1%,-4%,-2%,14%,-19,5%
O=C(N(c1ccccn1)c1ccccn1)C12CC3CC(CC(C3)C1)C2,-2%,-13%,-1%,0%,33,0%
